The full data set covers some 7,900 targets. This sample favours those with a hit. About 0.6% of all pairs of compound and target were hits. Unmarked numbers belong to inactive results.
Key:
Experiment in all cases: log2 fold change, soluble protein after heating vs DMSO (PISA); higher = thermal stabilisation; K562 cells, 10 uM, 30 min; active = over 0.2 and 3.5 SD of the protein, either way, in both replicates (recomputed)
[1] = compound: CC1=C(C=C(C=C1)NC(=O)C2=CC(=CC=C2)C(C)(C)C#N)NC3=CC4=C(C=C3)N=CN(C4=O)C
Summary of the method: (§1)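 Quantification of soluble protein used TMTpro 16plex LC-MS/MS, with channel sums equalised. Samples were the supernatant after 21,000xg for 90 min of pooled aliquots from K562 cells (2×10^6 cells/mL) treated with 10 μM compound for 30 min, heated for 3 min over 48°C-58°C, and extracted in PBS with 0.5% NP-40 at 4°C. Values, from duplicates, describe thermal stability against control samples on a log2 fold-change scale.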

[2] = compound: CC1=C(C=C(C=C1)NC(=O)C2=CC(=CC=C2)N(C)C)NC(=O)C3=CC=C(C=C3)O
Summary of the method: as §1

[3] = compound: CC1=CC=C(C=C1)SC2=C3C=C(SC3=CN=C2)C(=O)N
Summary of the method: as §1

[4] = compound: CC1=NC(=CC=C1)C2=C(N=C(N2)C(C)(C)C)C3=CC4=NC=CN=C4C=C3
Summary of the method: as §1

Nexturastat A = compound: CCCCN(Cc1ccc(C(=O)NO)cc1)C(=O)Nc1ccccc1 [Nexturastat A]
Summary of the method: as §1

vemurafenib = compound: CCCS(=O)(=O)Nc1ccc(F)c(C(=O)c2c[nH]c3ncc(-c4ccc(Cl)cc4)cc23)c1F [vemurafenib]
Summary of the method: as §1

[5] = compound: CCCS(=O)(=O)Nc1ccc(F)c(C(=O)c2c[nH]c3ncc(Cl)cc23)c1F
Summary of the method: as §1

[6] = compound: CCCc1cc(C)[nH]c(=O)c1CNC(=O)c1cc(-c2ccnc(N3CCN(C)CC3)c2)cc2c1cnn2C(C)C
Summary of the method: as §1

givinostat = compound: CCN(CC)Cc1ccc2cc(COC(=O)Nc3ccc(C(=O)NO)cc3)ccc2c1 [givinostat]
Summary of the method: as §1

barasertib = compound: CCN(CCCOc1ccc2c(Nc3cc(CC(=O)Nc4cccc(F)c4)[nH]n3)ncnc2c1)CCOP(=O)(O)O [barasertib]
Summary of the method: as §1

[7] = compound: CC[C@@H]1C(=O)N(C)c2cnc(Nc3ccc(C(=O)NC4CCN(C)CC4)cc3OC)nc2N1C1CCCC1
Summary of the method: as §1

volasertib = compound: CC[C@@H]1C(=O)N(C)c2cnc(Nc3ccc(C(=O)N[C@H]4CC[C@H](N5CCN(CC6CC6)CC5)CC4)cc3OC)nc2N1C(C)C [volasertib]
Summary of the method: as §1

[8] = compound: CC[C@H](C)N1C=C(C2=C(C=C(C=C21)C3=CN=C(C=C3)N4CCNCC4)C(=O)NCC5=C(C=C(NC5=O)C)C)C
Summary of the method: as §1

epoxomicin = compound: CC[C@H](C)[C@@H](C(=O)N[C@@H]([C@@H](C)O)C(=O)N[C@@H](CC(C)C)C(=O)[C@]1(CO1)C)NC(=O)[C@H]([C@@H](C)CC)N(C)C(=O)C [epoxomicin]
Summary of the method: as §1

[9] = compound: CCn1c(C(=O)N(C2CC2)C2CC2)cc2c3c(ncn3C)c(Nc3cc(C)n(C)n3)nc21
Summary of the method: as §1

[10] = compound: CCn1cc(-c2ccnc3[nH]c(-c4cccc(CN(C)C)c4)cc23)c(-c2ccc(NC(=O)N(C)C)cc2)n1
Summary of the method: as §1

[11] = compound: CN(C)CC(=O)Nc1ccc2[nH]c(=O)c3ccccc3c2c1
Summary of the method: as §1

rosiglitazone = compound: CN(CCOC1=CC=C(C=C1)C[C@H]2C(=O)NC(=O)S2)C3=CC=CC=N3 (racemic) [rosiglitazone]
Summary of the method: as §1

[12] = compound: CN1C2=C(C3=C1C(=O)N(N=C3)CC4=CC(=CC=C4)N)SC(=C2)S(=O)C
Summary of the method: as §1

[13] = compound: CN1CCC(CNc2ccc3ncc(-c4cccc(OC(F)(F)F)c4)n3n2)CC1
Summary of the method: as §1

UniProt O95613, sequence (O95613 whole entry, looked up): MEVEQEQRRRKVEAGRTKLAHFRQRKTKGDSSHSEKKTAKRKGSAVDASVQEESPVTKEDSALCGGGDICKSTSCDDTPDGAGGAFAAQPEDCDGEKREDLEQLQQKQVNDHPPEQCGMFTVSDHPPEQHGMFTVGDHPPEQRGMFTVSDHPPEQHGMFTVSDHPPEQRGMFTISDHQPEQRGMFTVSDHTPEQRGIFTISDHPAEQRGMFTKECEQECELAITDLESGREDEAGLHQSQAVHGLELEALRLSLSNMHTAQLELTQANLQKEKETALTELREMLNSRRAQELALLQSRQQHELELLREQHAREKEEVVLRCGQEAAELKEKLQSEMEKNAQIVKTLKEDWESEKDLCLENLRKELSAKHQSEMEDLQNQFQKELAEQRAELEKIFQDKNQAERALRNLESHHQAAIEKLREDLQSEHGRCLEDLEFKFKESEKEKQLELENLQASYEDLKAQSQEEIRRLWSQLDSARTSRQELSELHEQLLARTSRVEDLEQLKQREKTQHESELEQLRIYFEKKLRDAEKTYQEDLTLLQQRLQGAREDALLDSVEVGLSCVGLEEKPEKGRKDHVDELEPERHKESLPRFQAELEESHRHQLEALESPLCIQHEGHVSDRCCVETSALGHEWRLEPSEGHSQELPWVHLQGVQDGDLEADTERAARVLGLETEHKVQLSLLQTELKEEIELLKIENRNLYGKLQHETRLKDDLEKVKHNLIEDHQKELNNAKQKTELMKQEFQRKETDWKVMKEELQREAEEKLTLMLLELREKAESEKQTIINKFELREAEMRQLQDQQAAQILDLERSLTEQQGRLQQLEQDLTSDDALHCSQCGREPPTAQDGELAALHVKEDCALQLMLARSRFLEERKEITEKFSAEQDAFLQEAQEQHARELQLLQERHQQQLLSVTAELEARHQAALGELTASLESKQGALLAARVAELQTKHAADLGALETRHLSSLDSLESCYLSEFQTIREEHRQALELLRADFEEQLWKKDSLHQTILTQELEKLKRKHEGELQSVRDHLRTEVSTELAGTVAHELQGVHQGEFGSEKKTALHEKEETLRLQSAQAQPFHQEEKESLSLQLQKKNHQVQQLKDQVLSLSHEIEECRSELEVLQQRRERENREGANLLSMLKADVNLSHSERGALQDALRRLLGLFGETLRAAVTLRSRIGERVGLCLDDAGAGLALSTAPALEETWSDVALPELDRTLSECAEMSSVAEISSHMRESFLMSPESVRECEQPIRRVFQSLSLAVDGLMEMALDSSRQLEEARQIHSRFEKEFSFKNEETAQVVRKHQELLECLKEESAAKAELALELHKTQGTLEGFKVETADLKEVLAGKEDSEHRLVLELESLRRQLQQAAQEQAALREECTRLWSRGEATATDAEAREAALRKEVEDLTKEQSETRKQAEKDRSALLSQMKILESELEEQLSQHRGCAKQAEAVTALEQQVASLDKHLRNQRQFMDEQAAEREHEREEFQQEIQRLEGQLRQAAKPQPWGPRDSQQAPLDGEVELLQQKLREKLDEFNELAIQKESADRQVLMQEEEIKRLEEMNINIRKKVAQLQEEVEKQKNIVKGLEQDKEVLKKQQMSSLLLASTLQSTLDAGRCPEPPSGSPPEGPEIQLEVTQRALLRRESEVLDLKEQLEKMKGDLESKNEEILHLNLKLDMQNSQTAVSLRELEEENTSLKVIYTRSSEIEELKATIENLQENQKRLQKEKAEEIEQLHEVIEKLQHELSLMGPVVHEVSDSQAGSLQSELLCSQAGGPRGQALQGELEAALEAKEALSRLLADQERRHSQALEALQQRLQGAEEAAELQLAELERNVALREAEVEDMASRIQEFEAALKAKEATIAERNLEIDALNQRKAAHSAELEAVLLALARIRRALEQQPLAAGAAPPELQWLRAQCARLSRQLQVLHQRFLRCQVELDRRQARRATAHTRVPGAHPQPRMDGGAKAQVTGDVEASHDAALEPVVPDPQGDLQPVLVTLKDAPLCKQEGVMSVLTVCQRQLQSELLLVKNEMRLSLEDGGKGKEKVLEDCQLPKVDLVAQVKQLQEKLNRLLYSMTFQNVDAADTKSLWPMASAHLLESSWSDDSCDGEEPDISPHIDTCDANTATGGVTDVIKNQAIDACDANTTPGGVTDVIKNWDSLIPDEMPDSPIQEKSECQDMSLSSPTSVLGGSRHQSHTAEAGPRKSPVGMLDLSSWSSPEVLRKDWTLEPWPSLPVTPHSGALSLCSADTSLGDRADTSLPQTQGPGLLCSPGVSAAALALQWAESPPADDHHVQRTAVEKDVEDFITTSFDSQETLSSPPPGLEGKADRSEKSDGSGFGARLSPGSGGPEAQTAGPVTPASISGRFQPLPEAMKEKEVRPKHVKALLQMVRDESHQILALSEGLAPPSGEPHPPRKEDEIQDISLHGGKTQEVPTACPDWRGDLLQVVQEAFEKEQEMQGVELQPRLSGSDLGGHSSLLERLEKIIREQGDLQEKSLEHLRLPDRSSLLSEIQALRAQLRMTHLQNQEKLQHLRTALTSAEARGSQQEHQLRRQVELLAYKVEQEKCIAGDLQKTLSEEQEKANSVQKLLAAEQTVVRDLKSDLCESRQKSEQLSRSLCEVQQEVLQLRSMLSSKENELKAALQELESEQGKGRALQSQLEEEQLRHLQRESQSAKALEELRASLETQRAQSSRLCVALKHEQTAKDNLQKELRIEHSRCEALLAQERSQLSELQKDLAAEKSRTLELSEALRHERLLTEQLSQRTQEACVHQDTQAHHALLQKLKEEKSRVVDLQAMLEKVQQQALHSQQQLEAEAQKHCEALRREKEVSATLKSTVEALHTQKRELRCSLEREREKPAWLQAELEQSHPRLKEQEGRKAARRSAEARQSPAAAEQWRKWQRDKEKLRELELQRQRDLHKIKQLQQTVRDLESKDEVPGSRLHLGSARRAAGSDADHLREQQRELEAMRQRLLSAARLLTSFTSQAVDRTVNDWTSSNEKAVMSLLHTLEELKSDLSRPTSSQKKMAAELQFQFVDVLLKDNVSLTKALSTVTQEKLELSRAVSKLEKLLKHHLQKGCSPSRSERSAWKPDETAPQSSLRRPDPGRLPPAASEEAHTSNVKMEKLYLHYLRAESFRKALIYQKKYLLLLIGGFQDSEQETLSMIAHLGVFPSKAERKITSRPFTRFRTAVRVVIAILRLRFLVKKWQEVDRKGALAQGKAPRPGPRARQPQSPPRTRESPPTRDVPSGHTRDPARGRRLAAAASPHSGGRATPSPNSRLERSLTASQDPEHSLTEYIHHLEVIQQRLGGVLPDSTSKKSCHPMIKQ
UniProt P29590, sequence (P29590 whole entry, looked up): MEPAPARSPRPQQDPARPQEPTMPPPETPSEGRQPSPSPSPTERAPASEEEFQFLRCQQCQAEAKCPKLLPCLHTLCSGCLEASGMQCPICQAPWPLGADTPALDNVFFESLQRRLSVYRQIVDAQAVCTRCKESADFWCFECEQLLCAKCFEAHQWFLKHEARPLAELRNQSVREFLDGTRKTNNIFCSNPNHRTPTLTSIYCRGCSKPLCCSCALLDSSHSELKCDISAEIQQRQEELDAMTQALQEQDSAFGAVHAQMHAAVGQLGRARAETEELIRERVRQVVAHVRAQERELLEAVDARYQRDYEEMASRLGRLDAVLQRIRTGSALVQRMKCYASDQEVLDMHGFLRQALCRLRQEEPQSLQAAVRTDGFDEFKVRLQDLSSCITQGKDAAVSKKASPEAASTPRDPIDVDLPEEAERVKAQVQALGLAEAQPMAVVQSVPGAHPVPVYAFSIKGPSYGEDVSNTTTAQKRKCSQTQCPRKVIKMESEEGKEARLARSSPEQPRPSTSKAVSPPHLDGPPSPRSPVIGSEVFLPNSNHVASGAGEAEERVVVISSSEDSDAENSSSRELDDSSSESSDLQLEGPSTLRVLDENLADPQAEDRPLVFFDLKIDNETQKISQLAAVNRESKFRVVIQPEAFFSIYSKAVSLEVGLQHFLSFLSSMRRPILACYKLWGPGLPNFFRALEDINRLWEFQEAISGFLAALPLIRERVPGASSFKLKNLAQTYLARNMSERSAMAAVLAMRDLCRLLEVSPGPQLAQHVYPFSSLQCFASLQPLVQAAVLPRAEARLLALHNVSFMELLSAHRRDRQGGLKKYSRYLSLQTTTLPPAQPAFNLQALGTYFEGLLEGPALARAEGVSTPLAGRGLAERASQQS
UniProt Q9H814, sequence (Q9H814 whole entry, looked up): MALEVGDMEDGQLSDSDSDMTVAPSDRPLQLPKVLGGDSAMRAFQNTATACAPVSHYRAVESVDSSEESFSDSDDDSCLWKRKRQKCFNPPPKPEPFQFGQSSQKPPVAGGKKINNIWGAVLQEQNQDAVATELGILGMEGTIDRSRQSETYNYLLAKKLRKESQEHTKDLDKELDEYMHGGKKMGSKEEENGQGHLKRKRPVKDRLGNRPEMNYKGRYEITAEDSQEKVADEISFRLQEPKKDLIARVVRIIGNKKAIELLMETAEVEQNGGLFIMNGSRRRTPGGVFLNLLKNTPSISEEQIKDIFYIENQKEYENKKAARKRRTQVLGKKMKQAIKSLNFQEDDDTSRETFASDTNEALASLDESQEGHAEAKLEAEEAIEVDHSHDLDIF
UniProt O60256, sequence (O60256 whole entry, looked up): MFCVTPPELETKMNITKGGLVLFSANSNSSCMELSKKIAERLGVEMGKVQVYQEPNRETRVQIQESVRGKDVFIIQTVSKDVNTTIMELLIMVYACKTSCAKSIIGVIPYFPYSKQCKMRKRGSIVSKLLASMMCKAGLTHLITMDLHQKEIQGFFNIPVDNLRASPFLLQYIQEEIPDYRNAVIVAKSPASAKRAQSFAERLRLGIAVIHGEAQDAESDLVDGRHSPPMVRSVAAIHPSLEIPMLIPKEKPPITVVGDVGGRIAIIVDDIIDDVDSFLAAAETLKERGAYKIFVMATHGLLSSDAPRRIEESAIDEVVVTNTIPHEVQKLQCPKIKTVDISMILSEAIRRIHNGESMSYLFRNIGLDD

| Target | log2 fold change [1] | log2 fold change [2] | log2 fold change [3] | log2 fold change [4] | log2 fold change (Nexturastat A) | log2 fold change (vemurafenib) | log2 fold change [5] | log2 fold change [6] | log2 fold change (givinostat) | log2 fold change (barasertib) | log2 fold change [7] | log2 fold change (volasertib) | log2 fold change [8] | log2 fold change (epoxomicin) | log2 fold change [9] | log2 fold change [10] | log2 fold change [11] | log2 fold change (rosiglitazone) | log2 fold change [12] | log2 fold change [13] |
| --- | --- | --- | --- | --- | --- | --- | --- | --- | --- | --- | --- | --- | --- | --- | --- | --- | --- | --- | --- | --- |
| PRKCA (UniProt P17252) | -0.014 | -0.068 | -0.016 | 0.007 | 0.023 | -0.015 | 0.012 | -0.021 | -0.02 | 0.025 | 0.073 | -0.179 | 0.025 | -0.018 | -0.029 | 0 | 0.017 | 0.032 | -0.15 | -0.29 |
| PRMT7 (UniProt Q9NVM4) | 0.056 | -0.197 | 0.065 | -0.055 | -0.003 | -0.03 | 0.145 | -0.014 | 0.042 | 0.023 | -0.074 | -0.461 (active) | 0.04 | -0.036 | -0.042 | -0.077 | 0.032 | 0.082 | 0.022 | -0.176 |
| PC (UniProt P11498) | 0.07 | -0.103 | 0.038 | 0.012 | -0.07 | 0 | 0.032 | 0.039 | 0.022 | 0.009 | -0.041 | -0.069 | 0.067 | 0.041 | -0.082 | -0.217 | 0.027 | 0.084 | -0.128 | 0.03 |
| PSMD13 (UniProt Q9UNM6) | 0.03 | 0.034 | -0.068 | -0.029 | 0.064 | -0.05 | -0.048 | -0.016 | -0.05 | -0.041 | 0.075 | 0.217 | 0.008 | -0.288 (active) | 0.012 | 0.043 | -0.01 | 0.009 | 0.02 | 0.038 |
| PML (UniProt P29590) | -0.024 | -0.001 | -0.009 | -0.02 | -0.002 | -0.044 | 0.018 | -0.007 | -0.014 | 0.01 | -0.051 | -0.136 | 0.027 | -0.021 | -0.001 | -0.024 | -0.049 | 0.026 | 0.015 | -0.045 |
| PRPSAP2 (UniProt O60256) | -0.141 | -0.002 | -0.021 | -0.07 | -0.083 | -0.022 | -0.019 | -0.026 | -0.034 | -0.005 | 0.07 | 0.056 | -0.043 | -0.008 | -0.013 | -0.088 | -0.02 | 0.008 | -0.041 | 0.159 |
| POLR3B (UniProt Q9NW08) | 0.024 | -0.062 | -0.008 | 0.022 | 0.026 | 0.003 | 0.172 | 0.063 | 0.138 | 0.114 | 0.029 | -0.44 | 0.134 | 0.07 | -0.069 | -0.028 | 0.075 | 0.035 | 0.105 | -0.058 |
| PCBP2 isoform 3 (UniProt Q15366) | 0.054 | -0.024 | 0.065 | 0.149 | -0.006 | 0.056 | 0.129 | -0.004 | 0.031 | 0.013 | -0.069 | -0.263 (active) | 0.071 | 0.013 | -0.036 | -0.003 | 0.043 | 0.062 | -0.001 | -0.081 |
| PITRM1 isoform 2 (UniProt Q5JRX3) | 0.21 | -0.064 | 0.047 | 0.073 | -0.152 | 0.002 | -0.002 | 0.018 | -0.047 | -0.03 | 0.048 | 0.489 (active) | 0.166 | -0.029 | 0.074 | -0.084 | 0.023 | 0.03 | -0.124 | -0.189 |
| PRKACA (UniProt P17612) | -0.002 | -0.008 | -0.023 | 0.043 | 0.099 | 0.015 | 0.019 | -0.019 | 0.006 | -0.008 | -0.028 | -0.046 | 0.068 | -0.072 | -0.048 | -0.058 | 0 | 0.033 | -0.003 | 0.085 |
| PPP1CA (UniProt P62136) | -0.024 | -0.019 | -0.071 | 0.164 | -0.09 | -0.023 | -0.05 | 0 | -0.009 | 0.035 | -0.014 | -0.061 | 0.003 | 0.02 | 0.011 | -0.041 | -0.033 | 0.015 | -0.077 | 0.011 |
| PCNT (UniProt O95613) | -0.104 | 0.068 | -0.117 | -0.116 | 0.007 | -0.122 | -0.103 | -1.05 | 0.255 | 0.045 | 0.08 | 0.131 | -0.147 | -0.177 | -0.105 | -0.002 | -0.101 | 0.05 | 0.158 | -0.567 (active) |
| PUM1 isoform 3 (UniProt Q14671) | -0.011 | 0.01 | 0.011 | 0.042 | 0.06 | 0.02 | 0.05 | 0.002 | -0.03 | 0.011 | -0.075 | -0.302 (active) | 0.036 | 0.023 | -0.007 | -0.018 | 0.015 | 0.033 | 0.044 | -0.123 |
| PIK3R1 (UniProt P27986) | -0.08 | 0.001 | -0.019 | -0.046 | -0.018 | 0.047 | 0.058 | -0.054 | 0.028 | 0.038 | -0.04 | -0.142 | -0.018 | 0.036 | -0.015 | -0.072 | -0.002 | 0.095 | -0.064 | 0.127 |
| PHAX (UniProt Q9H814) | -0.019 | 0.013 | 0.022 | -0.043 | 0.02 | 0.002 | -0.019 | -0.045 | -0.076 | -0.008 | -0.03 | -0.106 | 0.027 | -0.041 | 0.014 | 0.111 | 0.011 | -0.007 | -0.054 | 0.042 |
| PRKAG1 isoform 3 (UniProt P54619) | -0.042 | -0.006 | 0.007 | 0.037 | -0.01 | 0.026 | 0.002 | -0.026 | 0.014 | 0.013 | -0.018 | -0.207 | 0.048 | -0.024 | 0.002 | -0.033 | -0.015 | 0.033 | -0.009 | -0.299 (active) |

Reference: the supplement of paper PMC10849652
